High-throughput results deposited in PubChem by several laboratories.
Mtb betalactam: beta-lactam sensitization of Mtb H37Rv | actives 0.27% (n = 330,000) | AID 434955 | inhibition, % at 25 µM | M. tuberculosis H37Rv growth with meropenem, percent inhibition; call rule not given here;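 further: growth measured after seven days incubation then overnight dye step; 0% = bacteria only wells and 100% = bacteria with antibiotic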
MazF activator: activators of E. coli MazEF toxin-antitoxin RNase. actives 0.32% (n = 350,000). FAM/BHQ RNA-DNA oligo cleavage fluorescence, 5 h. P0AE70. AID 504720. activation, % at 20 µM; in the data active means activation above about 50%
Target sequence (P0AE70 whole entry, looked up): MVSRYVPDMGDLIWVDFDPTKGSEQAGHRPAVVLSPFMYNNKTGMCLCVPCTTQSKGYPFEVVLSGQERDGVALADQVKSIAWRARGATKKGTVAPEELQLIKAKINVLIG
GDH-TPI counter-1: inhibits GDH-TPI coupling enzymes, artifact for Mtb FBA screen. inhibition, % at 4.8 µM. actives 1.2% (n = 360,000). GDH-TPI coupled enzyme counterscreen, NADH absorbance. AID 588335; in the data active means inhibition above about 30%;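 further: 0% = DMSO wells and 100% = wells lacking the enzyme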
Mtb FBA inh: Mtb fructose-bisphosphate aldolase inhibition | P9WQA3 | purified M. tuberculosis FBA, fluorescence read-out | inhibition, % at 1 µM | actives 2.3% (n = 360,000) | AID 588726;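 further: 0% = vehicle and 100% = reference inhibitor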
Target sequence (P9WQA3 whole entry, looked up): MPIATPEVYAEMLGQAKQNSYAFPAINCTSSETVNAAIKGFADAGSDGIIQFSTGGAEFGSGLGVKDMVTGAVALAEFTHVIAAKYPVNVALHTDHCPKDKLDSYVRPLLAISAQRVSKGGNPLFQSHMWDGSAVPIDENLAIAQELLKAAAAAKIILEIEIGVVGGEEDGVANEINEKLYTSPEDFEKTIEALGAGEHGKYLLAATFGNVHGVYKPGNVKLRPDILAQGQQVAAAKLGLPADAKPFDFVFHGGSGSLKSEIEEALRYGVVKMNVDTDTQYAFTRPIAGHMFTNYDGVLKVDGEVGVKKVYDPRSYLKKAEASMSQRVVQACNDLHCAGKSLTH
CCHF vOTU inh: CCHFV vOTU protease inhibition | Pep-AMC fluorescence | inhibition, % at 11.5 µM | actives 0.55% (n = 370,000); in the data active means inhibition above about 30%; further: 0% = vehicle wells with enzyme and 100% = no enzyme wells
Mtb FBA confirm: confirmation of M. tuberculosis fructose-bisphosphate aldolase inhibitors; inhibition, % at 1 µM; actives 78% (n = 5,600); shares compounds with Mtb FBA inh; AID 651616; purified M. tuberculosis FBA, fluorescence read-out;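 further: 0% = vehicle wells and 100% = reference inhibitor wells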
GDH-TPI counter-2: inhibits GDH-TPI coupling enzymes, flagging Mtb FBA hits. GDH-TPI coupled enzyme counterscreen, fluorescence. inhibition, % at 1 µM. AID 652141. shares compounds with Mtb FBA inh. actives 81% (n = 5,600); in the data active means inhibition above about 10%
GDH-TPI DR: counter-screen for M. tuberculosis FBA inhibitors: GDH-TPI dose response. AID 652145. GDH-TPI coupled enzyme assay, fluorescence, artifact counterscreen. IC50, µM. actives 79% (n = 170). shares compounds with Mtb FBA inh; call rule not given here
* hit, by the source's call; · = no result shown; + = active, no number; ! = not active in a repeat. Only some compounds are listed: those with a hit (about 4% of all), similar ones and a draw of the others. Unless noted, no stated cut-off is given here; in the data, active means inhibition above about 27%; inactive means the rest.

SMILES	Mtb betalactam	MazF activator	GDH-TPI counter-1	Mtb FBA inh	CCHF vOTU inh	Mtb FBA confirm	GDH-TPI counter-2	others
O=C1C(Cl)=C(Nc2ccccc2)C(=O)c2ccccc21	0.7	6.0	13.6	-4.2	22.1	·	·
CCOc1ccc(-n2c(SCC(=O)c3ccc4ccccc4c3)nnc2-c2cccc(Cl)c2)cc1	·	·	·	·	26.7	·	·
COc1ccc(CC2=NCCc3cc(OC)c(OC)cc32)cc1OC	·	·	17.1	93.6*	-105.2	+	157.1*
CC(=O)N1N=C(c2ccc3ccccc3c2)OC1(C)C	1.7	6.0	5.6	67.6*	-45.0	+	+
CN(C)C(=O)c1cccc(-c2ccc3nncn3c2)c1	·	·	13.7	-1.9	-1.9	·	·
Cc1cccc2cc(C(c3nnnn3C3CCCC3)N3CCOCC3)c(=O)[nH]c12 (stereo not given)	6.5	1.4	16.5	2.0	-7.6	·	·
COc1ccc2c(c1O)-c1c(OC)c(OC)cc3c1[C@H](C2)N(C)CC3	-1.2	-0.9	10.1	4.4	3.8	·	·
Clc1cccc(-c2ccc(-c3nc4ccccn4c3NCc3ccccc3)cc2)c1	91.1	-1.8	15.3	40.2*	8.4	151.7*	116.7*
CC(C)NC(=O)c1cc(-c2cccs2)nc2ccccc12	-3.5	7.6	1.3	71.4*	-147.6	144.7*	113.1*
COC(=O)[C@]12C[C@H](CC(=O)NCCCN3CCCC3=O)C(=O)N(Cc3ccc4c(c3)OCO4)C1=C[C@H](C(C)(C)C)O[C@@H]2C	·	·	·	·	0.7	·	·
N=c1oc2ccc3ccccc3c2cc1C(N)=S	50.3	13.3	4.8	104.4*	-141.3	33.5*	16.8*
Nc1nc2nc(-c3ccc(OCc4ccccc4)cc3)cc(C(F)(F)F)n2n1	0.6	58.0*	12.8	36.1*	-15.4	+	+
COC(=O)[C@]1(CNC(=O)c2cc(F)ccc2F)CC(=O)N(C)[C@@H]1c1ccccc1	·	·	·	·	-1.8	·	·
Cc1cc(=O)oc2cc(NC(=S)NCc3ccccn3)ccc12	-5.9	11.0	9.4	24.1	-37.6	·	·
Nc1ncnc2nc(SCc3ccccc3)[nH]c12	7.5	-8.7	-16.1	-1.4	3.4	·	·
CCC(=O)Nc1c(C#N)c2nc3ccccc3nc2n1-c1ccc(C)cc1	·	0.0	11.3	37.6*	-52.1	80.0*	84.2*
CCOC(=O)c1c(-c2ccccc2)cn2c(C)cc(C)nc12	-5.2	-3.6	6.3	29.7*	-34.3	89.6*	56.4*
O=c1c2ccccc2n(CC(O)CN2CCOCC2)c2ccccc12 (stereo not given)	-11.7	4.8	6.9	32.9*	-50.3	5.2	-1.0
O=C(Nc1ccc(F)cc1)OCc1cn(Cc2ccccc2Cl)nn1	·	·	·	·	-3.0	·	·
O=C(Nc1nc2ccccc2[nH]1)c1ccccc1O	18.4	2.4	14.7	46.9*	-31.7	+	+
COC(=O)C1=CN(c2ccc(F)cc2)C=C(C(=O)OC)C1c1ccc(O)cc1	-3.0	7.2	9.3	70.8*	-83.5	95.8*	82.3*
Cc1c(OCC(=O)NC2CC(C)(C)NC(C)(C)C2)ccc2c3c(c(=O)oc12)CCC3	1.3	15.1	13.9	31.7*	8.7	43.5*	34.7*
COc1ccc(-c2cn3cc(C)ccc3n2)cc1F	16.4	1.8	7.6	37.1*	-15.4	77.0*	64.9*
COc1ccc(-c2cc(C(=O)NN=Cc3ccc(C)s3)[nH]n2)cc1	·	·	·	·	18.6	·	·
COc1cc(OCc2ccccc2)c(CC(=O)O)c([N+](=O)[O-])c1	·	2.2	10.6	1.7	7.6	·	·
SMILES	Mtb betalactam	MazF activator	GDH-TPI counter-1	Mtb FBA inh	CCHF vOTU inh	Mtb FBA confirm	GDH-TPI counter-2	others
COCc1[nH]nc2c1C(c1ccc3c(c1)OCO3)N(Cc1ccccc1)C2=O (stereo not given)	·	·	·	·	-13.6	·	·
CCCCCCC(=O)n1ccc2ccc(-c3ccc4ccn(Cc5ccc(OC)cc5)c4c3)cc21	·	·	·	·	9.9	·	·
CCCCN1C[C@@H](COCc2ccccc2)Oc2cc(F)ccc2S1(=O)=O	·	·	·	·	1.7	·	·
CN(C(=O)COc1ccccc1)C1CCS(=O)(=O)C1 (stereo not given)	1.2	-4.6	-2.8	-1.6	11.3	·	·
O=C(N/N=C/c1ccc(OCc2ccccc2)cc1)c1ccncc1	-3.5	-0.8	7.1	-2.1	11.1	·	·
Cc1ccc(C2C=C(c3ccccc3OC(F)F)Nc3ncnn32)cc1 (stereo not given)	-10.9	7.3	13.3	31.9*	-16.6	70.0*	68.4*
O=C(O)CSc1cccc2cccnc12	-0.8	-0.1	-0.7	27.4*!	-21.2	7.5	10.3*
Cc1cc2oc(=O)c(CC(=O)NCCCN(C)C)c(C)c2c2occ(C(C)(C)C)c12	10.7	38.8	·	·	·	·	·
Cc1cc(OCC(=O)NCCCN2CCCC2=O)c2c(C)c(C)c(=O)oc2c1	-3.9	-3.1	0.4	80.0*	-19.9	+	+
O=S(=O)(Nc1nc2cc3c(cc2nc1Cl)OCCO3)c1ccccc1	4.0	2.7	2.9	47.9*	-35.0	60.8*	37.4*
Cc1ccc(NC(=S)N/N=C/c2c(Cl)cccc2Cl)c(C)c1	-1.4	4.1	10.1	-1.0	4.1	·	·
NC(=O)COc1ccc(NS(=O)(=O)Cc2ccccc2)cc1	-15.8	-5.4	3.2	1.0	-10.1	·	·
CS(=O)(=O)NN1C(=O)c2ccccc2NC12CCCC2	-0.7	9.7	6.7	34.7*	-104.6	130.8*	106.7*
COc1ccc(N=Nc2nc3cc(Br)c(Br)cc3n2C)c(OC)c1	67.9	-202.0	5.8	0.2	5.6	·	·
COc1ccc(Cn2cc(Cn3c4ccccc4c(=O)n3C(C)C)nn2)cc1	·	·	·	104.7*	-15.3	76.9*	55.1*
CCn1c(=O)c2cc(C(=O)NCC(OC)OC)sc2c2ccccc21	-0.6	9.2	15.8	61.2*	-59.6	+	179.2*
C=CCN(CC#Cc1ccc(C(F)(F)F)cc1)Cc1ccc(OC)cc1OC	·	·	·	·	12.5	·	·
O=c1nc2n(Cc3ccccc3)c3ccccc3cc-2c(=O)[nH]1	-9.7	·	·	·	-42.9	·	·
CCN(C(=O)COC(=O)c1ccc(Cl)cc1N)C1CCCCC1	0.3	-2.3	17.1	30.6*	-35.5	93.2*	86.6*
O=C(CSc1n[nH]c(-c2ccc(S(=O)(=O)N3CCCCC3)cc2)n1)Nc1nccs1	-2.7	3.0	17.5	61.3*	-5.6	64.6*	47.2*
Cc1cccc(-c2cc(NCCc3cccnc3)n3nccc3n2)c1	·	·	3.5	31.6*	-17.1	46.2*	35.2*
N#Cc1nc(-c2cccs2)oc1N1CCN(Cc2ccccc2)CC1	2.2	-1.1	27.1	51.2*	-20.5	12.3	6.2	GDH-TPI DR=1.76*
CCN(CC)C(=O)CC[C@H]1CC[C@]2(CCCN(C(=O)c3cccnc3)C2)O1	·	·	·	·	-8.3	·	·
